The nature of assay [1]: ATG_CRE_CIS: Attagene CIS-FACTORIAL HepG2 Assay for human cAMP Responsive Element (CRE) binding protein 3 (AID 2282926). The following applies: HepG2 CRE cis-reporter, Attagene multiplexed mRNA; actives raise or lower the signal. The method, boiled down:
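Readout: fluorescently labelled reporter transcripts resolved by capillary electrophoresis after RT-PCR, taken 24 h post-dosing in transfected HepG2. Endogenous transcription factor activity drives each cis-element reporter; gain or loss of signal fitted relative to DMSO control.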

Assay [2] deals with CCAAT/enhancer-binding protein beta (Homo sapiens) (UniProt P17676). Briefly: ATG_C_EBP_CIS: Attagene CIS-FACTORIAL HepG2 Assay for human CCAAT/Enhancer Binding Protein (C/EBP) beta (AID 2282927). The following applies: HepG2 Attagene cis-factorial transcription factor reporter; actives raise or lower the signal. The procedure, abridged: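 Endogenous transcription factor activity in human liver HepG2 cells is inferred from induction of a CEBPB-linked reporter mRNA. Exposure lasts 24 h; activity is fitted in both directions relative to DMSO.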

Assay [3] can be described thus: ATG_CMV_CIS: Attagene CIS-FACTORIAL HepG2 Assay for human CMV (Internal Marker) (AID 2282928).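 Note: endpoint acts as a background internal control marker rather than a target.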 The note with it: HepG2 CMV promoter reporter, transcription factor profiling; actives raise or lower the signal. The procedure, abridged:
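Readout: fluorescent reporter cDNA fragments separated by capillary electrophoresis after RT-PCR and HpaI cut. Cells: HepG2 carrying transfected cis-promoter reporter constructs, dosed 24 h. Endpoint serves as background internal-marker control, fit bidirectionally versus DMSO.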

Assay [4] in a line: ATG_DR4_LXR_CIS: Attagene CIS-FACTORIAL HepG2 Assay for human Liver X Receptor (LXR), DR4 submotif (AID 2282929). The following applies: HepG2 Attagene DR4 cis-reporter, mRNA transcription; actives raise or lower the signal. The procedure, abridged:
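Measures endogenous transcription factor activity via a DR4-driven reporter transcript in human HepG2 cells. Compounds incubated 24 h; mRNA quantified by RT-PCR and capillary electrophoresis, analysed as gain or loss of signal versus DMSO.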

Assay [5] deals with Aryl hydrocarbon receptor (Homo sapiens) (UniProt P35869). Briefly: ATG_Ahr_CIS: Attagene CIS-FACTORIAL HepG2 Assay for human Aryl Hydrocarbon Receptor (Ahr) (AID 2282930). The following applies: HepG2 AhR cis-factorial reporter transcription; actives raise or lower the signal. The method, boiled down: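 Transient MRTU transfection of HepG2 → 24 h compound exposure → total RNA, oligo(dT) RT → PCR, 6-FAM extension, HpaI cut → CE fluorescence. DMSO = baseline; bidirectional curve fit.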

The nature of assay [6]: ATG_AP_1_CIS: Attagene CIS-FACTORIAL HepG2 Assay for human Activator Protein 1 (AP-1) (AID 2282931). The following applies: HepG2 Attagene cis-factorial AP-1 reporter mRNA; actives raise or lower the signal. The procedure, abridged:
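Bidirectional concentration-response fitting against DMSO controls. Underlying signal: reporter mRNA from cis-promoter constructs in transiently transfected HepG2, measured after 24 h by RT-PCR and capillary electrophoresis.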

Assay [7] is described as follows: ATG_AP_2_CIS: Attagene CIS-FACTORIAL HepG2 Assay for human Activator Protein 2 (AP-2) (AID 2282932). The following applies: HepG2 AP-2 cis-reporter, Attagene transcription factor profiling; actives raise or lower the signal. The method, boiled down: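 Endogenous transcription factor activity is reported through transfected multiplex reporter constructs in HepG2, after 24 h of compound exposure. Transcripts were quantified by RT-PCR and capillary electrophoresis of fluorescent fragments. Bidirectional fit against DMSO.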

Assay [8] can be described thus: ATG_BRE_CIS: Attagene CIS-FACTORIAL HepG2 Assay for human Bone Morphogenetic Protein (BMP) Response Element (BRE) (AID 2282933). The note with it: HepG2 BMP response element reporter, Attagene transcription factor profiling; actives raise or lower the signal. The method, boiled down:
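HepG2 cells transiently transfected with multiplexed cis-element reporter units were dosed with chemical for 24 h. Reporter mRNA was measured by RT-PCR with fluorescent labelling, HpaI digestion and capillary electrophoresis; bidirectional fitting relative to DMSO.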

Assay [9] has as its target Retinoic acid receptor alpha (Homo sapiens) (UniProt P10276). Briefly: ATG_DR5_RAR_CIS: Attagene CIS-FACTORIAL HepG2 Assay for human Retinoic Acid Receptor Alpha (RARE), DR5 submotif (AID 2282934). The following applies: HepG2 Attagene cis-factorial RARE DR5 reporter, mRNA; actives raise or lower the signal. The procedure, abridged: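 Transient MRTU transfection of HepG2; 24 h compound treatment; TriZol RNA, oligo(dT) RT, PCR, FAM labelling, capillary electrophoresis. Bidirectional fit vs DMSO. Endogenous TF activity at DR5 RARE.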

For assay [10], the target named is Transcription factor E2F1 (Homo sapiens) (UniProt Q01094). In words: ATG_E2F_CIS: Attagene CIS-FACTORIAL HepG2 Assay for human E2F Transcription Factor 1 (AID 2282935). The following applies: HepG2 Attagene cis-reporter, E2F reporter RNA transcripts; actives raise or lower the signal. The method, boiled down: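 Gain or loss of reporter transcript, fitted against DMSO, reflects E2F1-driven transcription. Transiently transfected HepG2 dosed 24 h before RNA isolation. Quantified by fluorescent RT-PCR products separated by capillary electrophoresis.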

Assay [11] is described as follows: ATG_E_Box_CIS: Attagene CIS-FACTORIAL HepG2 Assay for human Enhancer Box (E-box) (AID 2282936). The note with it: HepG2 E-box cis-reporter transcription, actives raise or lower the signal. The procedure, abridged: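 E-box-driven reporter transcripts measured in transiently transfected HepG2 after 24 h exposure: RNA reverse-transcribed, PCR-amplified, fluorescently labelled, digested and resolved by capillary electrophoresis. Gain or loss relative to DMSO.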

The nature of assay [12]: ATG_M_61_CIS: Attagene CIS-FACTORIAL HepG2 Assay for M61 Transcription Factor (Internal Marker) (AID 2282937). The note with it: HepG2 Attagene CIS-FACTORIAL M61 internal marker reporter; actives raise or lower the signal. The method, boiled down:
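Fluorescence from labelled cDNA fragments, separated by capillary electrophoresis, quantifies reporter induction. HepG2 cells bearing transiently transfected cis-promoter MRTUs were incubated with test chemical for 24 h; DMSO defined baseline for gain/loss fitting.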

Assay [13] can be described thus: ATG_EGR_CIS: Attagene CIS-FACTORIAL HepG2 Assay for human Early Growth Response 1 (EGR1) (AID 2282938). The note with it: HepG2 Attagene CIS-FACTORIAL EGR reporter mRNA; actives raise or lower the signal. The method, boiled down:
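Cell-based multiplex transcription assay: HepG2 carrying transfected cis-element reporter units, 24 h chemical treatment. Fluorescence from capillary electrophoresis of RT-PCR products gives mRNA levels; fitting is bidirectional relative to DMSO.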

Assay [14] is described as follows: ATG_M_19_CIS: Attagene CIS-FACTORIAL HepG2 Assay for M19 Transcription Factor (Internal Marker) (AID 2282939). The note with it: HepG2 Attagene CIS-FACTORIAL M19 internal marker reporter; actives raise or lower the signal. The method, boiled down: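 HepG2 cells transiently transfected with cis-regulated multiple reporter transcription units were dosed for 24 h; reporter mRNA was quantified by RT-PCR, 6-FAM primer-extension labelling, HpaI digestion and capillary electrophoresis, with bidirectional fitting against DMSO baseline.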

The nature of assay [15]: ATG_Ets_CIS: Attagene CIS-FACTORIAL HepG2 Assay for human Erythroblast Transformation Specific (ETS) (AID 2282941). The note with it: HepG2 ETS cis-reporter transcription, actives raise or lower the signal. The procedure, abridged: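 RT-PCR/capillary electrophoresis fluorescence read-out of reporter mRNA; HepG2 transient multi-reporter transfection; 24 h compound exposure; gain or loss of signal fitted bidirectionally relative to DMSO.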

Assay [16] concerns the target Hepatocyte nuclear factor 3-beta (Homo sapiens) (UniProt Q9Y261). Briefly: ATG_FoxA2_CIS: Attagene CIS-FACTORIAL HepG2 Assay for human Forkhead box A2 (FOXA2) (AID 2282942). The following applies: HepG2 cis-reporter transcription factor activity, 24 h; actives raise or lower the signal. The procedure, abridged: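 In transiently transfected human HepG2 cells, promoter-driven reporter mRNA levels after 24 h chemical exposure are determined via RT-PCR with capillary electrophoresis. DMSO serves as baseline for bidirectional fitting.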

The nature of assay [17]: ATG_GATA_CIS: Attagene CIS-FACTORIAL HepG2 Assay for human GATA Binding Protein (AID 2282944). The note with it: HepG2 GATA cis-element reporter, Attagene multiplex mRNA; actives raise or lower the signal. The procedure, abridged:
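HepG2 cells transiently transfected with multiplexed cis-element reporter units reflecting endogenous transcription factor activity; reporter mRNA measured after 24 h dosing by RT-PCR, 6-FAM labeling, HpaI digestion and capillary electrophoresis. Bidirectional fitting versus DMSO baseline.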

Assay [18] is described as follows: ATG_GLI_CIS: Attagene CIS-FACTORIAL HepG2 Assay for human Zinc Finger Protein GLI1 (AID 2282945). The following applies: HepG2, Attagene cis-factorial reporter mRNA, GLI element; actives raise or lower the signal. The method, boiled down:
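Bidirectional curve fits relative to DMSO, using reporter mRNA levels from RT-PCR plus capillary electrophoresis. Cells were HepG2 transiently carrying cis-regulated reporter constructs, harvested 24 h after dosing.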

Assay [19] deals with Bile acid receptor (Homo sapiens) (UniProt Q96RI1). Briefly: ATG_IR1_CIS: Attagene CIS-FACTORIAL HepG2 Assay for human Nuclear Receptor Subfamily 1 Group H Member 4 (NR1H4), IR1 submotif (AID 2282946). The note with it: IR1 reporter transcription, actives raise or lower the signal. The method, boiled down: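 HepG2 cells transiently transfected with multiplexed cis-element reporter units read endogenous transcription factor activity. After 24 h compound exposure, reporter mRNA was quantified by RT-PCR, fluorescent labelling, HpaI digestion and capillary electrophoresis; bidirectional fitting versus DMSO baseline.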

Assay [20] is described as follows: ATG_FoxO_CIS: Attagene CIS-FACTORIAL HepG2 Assay for human Forkhead box O (FoxO) (AID 2282943). The following applies: HepG2 Attagene cis-reporter, FoxO element, mRNA; actives raise or lower the signal. The method, boiled down:
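HepG2, transient MRTU transfection (cis element, endogenous TFs). Dose 24 h. TriZol RNA → oligo(dT) RT → PCR → 6-FAM primer extension → HpaI cut → CE. Gain/loss vs DMSO.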

Active and inactive are the calls of the source. Rule for the calls: active = hit-call score of the fitted dose curve at least 0.9, where 1 is the maximum; inactive = score below 0.9.

Sequence of Aryl hydrocarbon receptor (Homo sapiens) (P35869 whole entry, looked up): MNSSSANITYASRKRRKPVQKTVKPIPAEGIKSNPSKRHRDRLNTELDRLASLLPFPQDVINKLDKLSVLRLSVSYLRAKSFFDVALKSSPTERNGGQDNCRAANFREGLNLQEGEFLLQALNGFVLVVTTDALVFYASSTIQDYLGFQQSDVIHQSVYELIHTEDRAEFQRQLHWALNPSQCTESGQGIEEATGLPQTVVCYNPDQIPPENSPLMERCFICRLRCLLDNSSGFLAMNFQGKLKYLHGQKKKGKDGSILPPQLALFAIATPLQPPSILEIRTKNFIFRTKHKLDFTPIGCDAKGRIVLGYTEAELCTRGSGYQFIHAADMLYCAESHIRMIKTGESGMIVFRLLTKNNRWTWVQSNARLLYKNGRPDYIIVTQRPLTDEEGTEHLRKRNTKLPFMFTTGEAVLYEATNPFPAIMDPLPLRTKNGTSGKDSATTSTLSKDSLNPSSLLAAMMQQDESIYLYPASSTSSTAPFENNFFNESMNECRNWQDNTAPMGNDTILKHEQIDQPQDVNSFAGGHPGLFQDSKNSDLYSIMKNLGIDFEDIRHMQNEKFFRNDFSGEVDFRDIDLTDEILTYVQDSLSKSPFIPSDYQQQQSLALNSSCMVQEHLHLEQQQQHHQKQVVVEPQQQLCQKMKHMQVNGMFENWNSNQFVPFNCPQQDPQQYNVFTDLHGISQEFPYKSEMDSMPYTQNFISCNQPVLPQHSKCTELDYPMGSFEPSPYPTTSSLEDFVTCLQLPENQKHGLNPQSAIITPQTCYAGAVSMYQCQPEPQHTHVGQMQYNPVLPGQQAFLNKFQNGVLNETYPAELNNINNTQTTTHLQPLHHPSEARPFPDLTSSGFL
Sequence of Retinoic acid receptor alpha (Homo sapiens) (P10276 whole entry, looked up): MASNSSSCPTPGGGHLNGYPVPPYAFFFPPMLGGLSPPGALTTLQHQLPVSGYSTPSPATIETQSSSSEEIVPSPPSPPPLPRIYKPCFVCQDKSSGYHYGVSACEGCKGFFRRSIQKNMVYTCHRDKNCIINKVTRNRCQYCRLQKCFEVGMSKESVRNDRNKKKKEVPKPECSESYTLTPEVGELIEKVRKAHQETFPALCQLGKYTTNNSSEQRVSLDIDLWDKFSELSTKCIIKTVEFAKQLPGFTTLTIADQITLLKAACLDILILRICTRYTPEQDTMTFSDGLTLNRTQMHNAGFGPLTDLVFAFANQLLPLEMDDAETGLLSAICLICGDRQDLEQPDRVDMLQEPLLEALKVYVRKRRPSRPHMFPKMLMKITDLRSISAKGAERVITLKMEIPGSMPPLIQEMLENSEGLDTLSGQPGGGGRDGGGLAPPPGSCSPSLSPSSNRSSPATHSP
Sequence of CCAAT/enhancer-binding protein beta (Homo sapiens) (P17676 whole entry, looked up): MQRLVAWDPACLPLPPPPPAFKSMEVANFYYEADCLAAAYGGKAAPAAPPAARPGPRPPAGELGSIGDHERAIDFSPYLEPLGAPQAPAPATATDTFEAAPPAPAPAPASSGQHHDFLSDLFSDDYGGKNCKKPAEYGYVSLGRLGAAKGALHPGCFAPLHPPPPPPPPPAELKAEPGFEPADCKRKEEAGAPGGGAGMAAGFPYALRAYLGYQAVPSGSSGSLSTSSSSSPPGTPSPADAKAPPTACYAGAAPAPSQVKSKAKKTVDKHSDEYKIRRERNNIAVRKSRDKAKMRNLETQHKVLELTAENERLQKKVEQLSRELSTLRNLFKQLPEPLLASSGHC
Sequence of Transcription factor E2F1 (Homo sapiens) (Q01094 whole entry, looked up): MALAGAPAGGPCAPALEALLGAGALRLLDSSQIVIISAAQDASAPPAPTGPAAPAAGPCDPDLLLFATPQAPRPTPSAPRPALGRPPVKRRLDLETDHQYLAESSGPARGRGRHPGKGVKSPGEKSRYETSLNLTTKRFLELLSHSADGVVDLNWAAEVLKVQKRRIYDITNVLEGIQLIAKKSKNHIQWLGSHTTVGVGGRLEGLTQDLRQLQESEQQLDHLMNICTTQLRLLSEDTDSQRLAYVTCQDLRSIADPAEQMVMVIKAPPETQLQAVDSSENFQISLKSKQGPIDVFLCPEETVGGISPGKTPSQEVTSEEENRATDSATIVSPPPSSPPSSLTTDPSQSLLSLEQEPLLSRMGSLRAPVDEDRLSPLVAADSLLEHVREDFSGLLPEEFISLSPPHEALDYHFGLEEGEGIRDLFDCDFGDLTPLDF
Sequence of Hepatocyte nuclear factor 3-beta (Homo sapiens) (Q9Y261 whole entry, looked up): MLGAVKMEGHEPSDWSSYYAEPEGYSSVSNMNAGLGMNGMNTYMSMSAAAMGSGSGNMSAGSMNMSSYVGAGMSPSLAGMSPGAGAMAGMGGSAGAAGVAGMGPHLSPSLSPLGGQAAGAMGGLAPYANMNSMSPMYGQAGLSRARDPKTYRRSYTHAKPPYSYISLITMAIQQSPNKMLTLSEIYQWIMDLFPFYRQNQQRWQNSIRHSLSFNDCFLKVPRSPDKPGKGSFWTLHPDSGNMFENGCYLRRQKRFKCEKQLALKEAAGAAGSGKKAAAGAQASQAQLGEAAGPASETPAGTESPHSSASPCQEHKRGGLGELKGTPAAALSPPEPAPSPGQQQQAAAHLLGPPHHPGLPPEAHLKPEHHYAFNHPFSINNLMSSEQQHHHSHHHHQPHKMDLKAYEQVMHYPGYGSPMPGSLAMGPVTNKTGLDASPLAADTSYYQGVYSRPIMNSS
Sequence of Bile acid receptor (Homo sapiens) (Q96RI1 whole entry, looked up): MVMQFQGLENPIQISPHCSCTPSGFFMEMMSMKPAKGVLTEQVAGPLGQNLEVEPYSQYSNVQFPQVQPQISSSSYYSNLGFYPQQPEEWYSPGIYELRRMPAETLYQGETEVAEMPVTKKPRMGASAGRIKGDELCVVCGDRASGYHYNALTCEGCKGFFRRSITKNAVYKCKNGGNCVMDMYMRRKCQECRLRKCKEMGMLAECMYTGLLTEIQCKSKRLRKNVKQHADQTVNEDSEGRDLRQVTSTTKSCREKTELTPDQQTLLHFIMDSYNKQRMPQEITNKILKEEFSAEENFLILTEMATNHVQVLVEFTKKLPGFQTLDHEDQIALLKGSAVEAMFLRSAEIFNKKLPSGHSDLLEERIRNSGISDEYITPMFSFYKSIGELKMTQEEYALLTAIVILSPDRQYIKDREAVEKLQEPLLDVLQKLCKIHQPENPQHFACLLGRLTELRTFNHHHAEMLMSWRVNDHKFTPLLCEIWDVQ

Regarding `CCC(C)=O`, the compound was classed as inactive in [1], in [2], in assay [3], in assay [4], in [5] and in assay [6]. Further, the result in [7], in assay [8], in assay [9], in [10], in assay [11] and in assay [12] was inactive. Besides, the outcome in assay [13], in assay [14], in [15], in [16], in [17] and in [18] was inactive. The compound was called inactive in [19].
Regarding `CC(C)CCCCCCc1ccc(OCCOCCO)cc1`, the compound was classed as inactive in [1], in [2], in [3], in assay [4], in assay [5] and in assay [6]. For the same compound, the compound was classed as inactive in [7], in assay [8], in [9], in assay [10], in [11] and in [12]. The outcome in assay [13], in assay [15], in assay [16], in assay [20], in [17] and in assay [18] was inactive.
As to `O=C(O)c1cccnc1C(=O)O`, the result in assay [1], in assay [2], in [3], in assay [4], in [5] and in assay [6] was inactive. In addition, the compound was classed as inactive in assay [7], in assay [8], in assay [9], in assay [10], in assay [11] and in [12]. In addition, the call in [13], in assay [14], in [15], in [16], in [17] and in assay [18] was inactive.
Turning to `CCCCCCCCSCCO`, the AC50 was 100 µM (active) in assay [1]; 100 µM (active) in assay [2]; 100 µM (active) in [3]; 148 µM (active) in assay [4]; 151 µM (active) in assay [19]. For the same compound, the call in [5], in assay [6], in [7], in assay [8], in assay [9] and in assay [10] was inactive. Further, the outcome in [11], in assay [12], in assay [13], in assay [15], in [16] and in assay [20] was inactive. Moreover, the compound was classed as inactive in [17] and in [18].

One may read the AC50 as the concentration at which the activity in the assay is half-maximal.
